PI4K2A inh: inhibitors of human PI4K2A; activity change, negative = inhibition, % at 76.9 µM; purified PI4K2A, ADP-Glo luminescence, 1 h; active compounds read low; 0.13% of 420,000 active; AID 1346378; in the data active = activity change below about -50%; inconclusive = mostly about -30% to -49%;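 also: -100% = wells without enzyme as full effect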
Target sequence (Q9BTU6 whole entry, looked up): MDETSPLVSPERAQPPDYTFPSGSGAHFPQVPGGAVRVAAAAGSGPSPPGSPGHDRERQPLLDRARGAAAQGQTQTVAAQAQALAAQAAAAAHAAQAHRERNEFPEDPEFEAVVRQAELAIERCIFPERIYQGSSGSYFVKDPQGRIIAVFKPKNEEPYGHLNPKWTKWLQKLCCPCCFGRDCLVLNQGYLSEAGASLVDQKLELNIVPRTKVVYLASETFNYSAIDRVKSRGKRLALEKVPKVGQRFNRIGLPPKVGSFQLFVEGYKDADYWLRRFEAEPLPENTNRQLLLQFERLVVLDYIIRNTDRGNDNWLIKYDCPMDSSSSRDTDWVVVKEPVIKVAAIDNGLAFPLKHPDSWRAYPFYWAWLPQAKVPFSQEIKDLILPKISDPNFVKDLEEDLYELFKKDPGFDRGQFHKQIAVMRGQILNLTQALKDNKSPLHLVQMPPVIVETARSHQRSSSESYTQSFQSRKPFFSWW
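Compounds are screened against recombinant PI4K2A using PI as substrate and ATP, the latter dispensed at 300 microM. Reactions run one hour at ambient temperature before ADP-Glo detection; full inhibition defined by wells lacking enzyme.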
Nrf2 inh: Nrf2 pathway inhibition; A549 ARE-Fluc reporter, luciferase luminescence, 18-24 h; 2.1% of 360,000 active; Potency, µM (doses to about 46 µM), inactives show at the top dose activity change, negative = inhibition, actives largely listed as inhibitors; also: potency is read from the fitted curve at half-maximal effect; nearly all actives have a fitted effect of over 60% in size
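Quantitative HTS in A549 cells stably bearing an antioxidant response element-firefly luciferase construct. Inhibition of Nrf2-driven transcription was scored by luminescence after 18-24 h of compound exposure at 37 °C.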
Giardia killer: Giardia lamblia killing; Giardia lamblia trophozoite viability; activity change, % at 7.66 µM, hits read low; 0.15% of 340,000 active; AID 540267; in the data active = activity change below about -80%; inconclusive = between about -30% and that limit;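 also: parasites exposed to compound for two days anaerobically before the ATP read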
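Viability, read as ATP luminescence: trophozoites at 100 cells/well, compound added, 48 hrs anaerobic at 37 deg C, then 15-30 min room-temperature development before reading.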
A549 viability: kills or reduces viability of A549 cells in Nrf2 counter-screen. A549 ARE-Fluc cells, CellTiter-Fluor viability, 18-24 h. Potency, µM (doses to about 46 µM), for inactives: top-dose activity change, negative = cytotoxicity, actives largely listed as inhibitors. 0.16% of 390,000 active; also: potency is read from the fitted curve at half-maximal effect
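Cytotoxicity counterscreen: CellTiter-Fluor fluorescence was measured in A549 ARE_Fluc cells after 18-24 h of compound exposure in a concentration series. The subsequent BugLite luminescent read reports ARE-luciferase activity.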
KB-V1 cytotox: kills drug-selected multidrug resistant KB-V1 cells | 3.4% of 400,000 active | AID 1347076 | Potency, µM (top dose mostly 46.1 µM), actives largely listed as cytotoxic | KB-V1 MDR cells viability, CellTiter-Glo, 72 h; also: potency is read from the fitted curve at half-maximal effect; nearly all actives have a fitted effect of over 60% in size
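Compound-treated KB-V1 multidrug-resistant cells, 72 h, 37 degrees C; viability by CellTiter-Glo. Fitted qHTS curves give the values.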
KB-3-1 cytotox: KB-3-1 parental cell cytotoxicity; KB-3-1 viability, CellTiter-Glo ATP luminescence, 72 h; Potency, µM (series often up to 46.1 µM), usual class: cytotoxic; 1.4% of 400,000 active; AID 1347075; also: potency is read from the fitted curve at half-maximal effect; nearly all actives have a fitted effect of over 60% in size
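Screening of KB-3-1 cells (DMEM, 10% FBS, phenol-red free) ran from lowest to highest compound concentration; after 72 h at 37 °C viability was read luminescently and curves fitted.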
An asterisk follows results filed as active; i = inactive; ? = inconclusive; nt = no result shown; [ ] = remark or other dose. Sampled rows, rich in hits. Any-hit rate of the full collection: about 5.7%. Unless noted, calls follow the shape of the dose curve; as a rule, active = well fitted curve in the direction sought with a large enough effect; inconclusive = small, poorly fitted or top-dose-only effect, or another doubt; inactive = no such curve, though single readings can be large; an effect the other way counts as inactive or inconclusive. Unless noted, % is scaled to controls: 0 for no effect and ±100 for the full control effect.

SMILES	PI4K2A inh	Nrf2 inh	Giardia killer	A549 viability	KB-V1 cytotox	KB-3-1 cytotox
Cc1ccc(S(=O)(=O)N2CCN(c3nc(-c4cnccn4)nc4ccccc34)CC2)cc1	nt	-11%	-10	2%	nt	nt
COc1cccc2c1C(=O)/C(=C\c1ccc(N(C)C)cc1)C2	nt	nt	nt	nt	?	i
O=C(CC1CCCC1)N1CC[C@H]2[C@H](CCCN2Cc2ccc(F)cc2)C1	6	nt	nt	nt	nt	nt
CC[n+]1c(/C=C(/C)SC)sc2ccccc21	1	?	-10	?	i	i
COc1ccccc1NCC(O)Cn1c2ccccc2c2ccccc21 (stereo not given)	-2	?	-15	21µM*	i	i
CCc1ccc(/C=C2\SC(=S)N(CCC(=O)Nc3cc(C)on3)C2=O)cc1	5	6.5µM*	-10	2%	i	i
O=C(Nc1nnc(C2CC2)s1)C1Cc2ccccc2CN1C(=O)c1ccco1 (stereo not given)	-8	4%	-14	-5%	i	i
COc1cccc(NC(=O)c2oc3ccccc3c2NC(=O)C(C)(C)C)c1	6	9.2µM*	8	-3%[1.84 µM]	i	i
O=C(/C=C/c1ccc(F)cc1)NC(=S)Nc1ccccc1C(=O)NC1CCCCC1	-2	-7%	-17	-8%	16µM*	i
COC(=O)c1cc(NC(=O)c2c(Cl)cnn2C)cc(C(=O)OC)c1	-5	16%	-6	12%	15µM*	i
CN(C(=O)COC(=O)c1ccccc1C(=O)c1ccccc1)c1ccccc1	0	-7%	25	-17%	21µM*	i
Nc1nc(SCc2ccc(Cl)c(Cl)c2)n[nH]1	-1	?	-4	0%	i	i
Cc1noc(C)c1COc1ccc(C(=O)NNC(=O)c2ccccc2F)cc1	-2	-3%	-10	-14%	i	?
CCc1nn(CC(=O)N(CC)Cc2ccccc2)c(=O)c2cc3occc3n12	5	-16%	nt	2%	i	i
Cc1ccc(C(=O)N2CCN(Cc3ccc4c(c3)OCO4)CC2)o1	-2	-3%	0	11%	i	i
O=C(/C=C/c1cccc([N+](=O)[O-])c1)N1CCN(c2ccc(F)cc2)CC1	-5	?	3	-5%	21µM*	i
COC(=O)c1ccc2c(=O)n(CCN3CCOCC3)c(SCC(=O)Nc3ccc(C)cc3)nc2c1	-3	-20%	5	-1%	i	i
Cc1ccccc1C(=O)OCC(=O)NCc1ccco1	1	15%	-15	1%	i	i
Oc1ccc(Nc2ccccc2F)c2cccnc12	-52*	?	nt	-3%	nt	nt
Cc1ccc(NC(=O)c2ccc(S(=O)(=O)N3CCOCC3)cc2)nc1	-1	15%	-5	-28%	16µM*	i
Cc1cccc(N2CCN(C(=S)c3ccc4c(c3)OCO4)CC2)c1	-1	?	12	-15%	i	10µM*
COc1cc(-c2nc(S(=O)(=O)c3ccc(C)cc3)c(N3CCOCC3)o2)cc(OC)c1OC	-1	?	29	0%	?	i
CC(=O)Nc1ccc(S(=O)(=O)N2CCN(S(=O)(=O)c3c(F)cccc3F)CC2)cc1	nt	3%	nt	8%	nt	nt
O=[N+]([O-])c1ccccc1SNc1ccccc1	5	nt	nt	nt	i	i
CC(=O)c1ccc(OCCCC(=O)NC2CCCc3ccccc32)cc1 (stereo not given)	3	-10%	-18	8%	16µM*	i
SMILES	PI4K2A inh	Nrf2 inh	Giardia killer	A549 viability	KB-V1 cytotox	KB-3-1 cytotox
COc1ccc(-c2n[nH]c(=S)n2-c2ccc(C)cc2)cc1	-3	-15%	6	8%	i	i
CC(=O)c1ccc(S(=O)(=O)N2CCN(C(=O)c3ccc(N)c([N+](=O)[O-])c3)CC2)cc1	-1	-2%	-9	-4%	i	i
CCOC(=O)c1cc(NC(=O)N(CC)C2CCCCC2)c(C)nc1C	-4	-17%	2	-2%	23µM*	i
CCOC(=O)c1c2c(n(C)c1C)C(=O)C(=O)c1ccc(Br)cc1-2	-26	-24%	5	-2%	3.3µM*	3.7µM*
Cc1ccc2ccccc2[n+]1CCCS(=O)(=O)[O-]	16	2%	-21	-10%	i	i
Cc1cccc(CC(Cc2nc3ccccc3[nH]2)c2nc3ccccc3[nH]2)c1 (stereo not given)	5	26µM*	2	?	?	?
COc1ccc(C(=O)Nc2ccc(C(=O)c3ccccc3)cc2)cc1	-17	9.2µM*	33	-6%	?	i
CC(/C=N/N1CCN(c2ccccn2)CC1)=C\c1ccccc1	-3	?	9	2%	21µM*	i
CCCN1C(=O)c2ccccc2NC1c1ccc(OC)cc1O (stereo not given)	1	18%	-4	-4%	5.8µM*	?
Cc1cccc(/C=N/NC(=O)c2cc(C3CC3)nc3ccccc23)n1	-1	-22%	-21	-4%	i	i
Cc1cccc(NC(=O)C2CCN(S(=O)(=O)c3cccs3)CC2)c1	2	-8%	1	-2%	?	i
Cc1cccc(C)c1OCC(=O)NCC1(N2CCOCC2)CCCCC1	-2	6%	nt	-1%	nt	nt
O=C(COc1ccccc1Cl)Nc1ccc2[nH]c(=O)[nH]c2c1	3	1%	13	-3%	0.52µM*	1.5µM*
O=C1NCCN1CCN1CCC(c2cn(-c3ccc(F)cc3)c3ccc(Cl)cc23)CC1	-1	nt	nt	nt	nt	nt
Cc1ccc(NC(=O)c2cccc(OCc3c(C)noc3C)c2)cc1S(=O)(=O)Nc1ccccc1Cl	0	?	-11	-10%	7.3µM*	i
CN(C)S(=O)(=O)c1cccc(NC(=O)c2cc(-c3cccs3)nn2-c2cccc(Cl)c2)c1	-1	1%	-12	-10%	2.3µM*	9.2µM*
CC(Oc1ccccc1F)C(=O)Nc1ccc2ccccc2c1 (stereo not given)	2	?	8	0%	?	12µM*
